Screens deposited in PubChem BioAssay by several laboratories.
IEC-6 cytotox – cytotoxicity in IEC-6 intestinal epithelial cells, primary screen, cytotoxicity control for KLF5 inhibitor project, cell-based, luminescence; IEC-6 cytotoxicity, luminescence viability; inhibition, % at 5 µM; 290,000 compounds, 0.78% hits; in the data active means inhibition above about 22%;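 further: 0% = plate median of test compound wells and 100% = cytotoxic reference compound wells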
APP 5UTR inh – inhibitors of APP translation via 5'UTR reporter, primary screen, APP 5'UTR luciferase, SH-SY5Y cells. SH-SY5Y APP 5'UTR-luciferase reporter, luminescence. inhibition, % at 2 µM. 190,000 compounds, 0.82% hits. AID 1285, 2008;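 active means inhibition above a set limit, derived from the sample mean plus 3 SD, cut at about 45% in these data; inconclusive means one replicate passes the limit while the other fails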
aSyn UTR inh – MLPCN primary screen, SNCA 5' untranslated region; alpha-synuclein 5'UTR reporter, inhibitor activity; inhibition, % (tested at 7.5 µM); 300,000 compounds, 0.82% hits; AID 1813, 2009; in the data active means inhibition above about 60%; inconclusive means no clear call, values can overlap the other calls;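 further: H4 neuroglioblastoma cells stably carrying SNCA 5'UTR luciferase fusion; 0% = DMSO wells and 100% = positive control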
BaF3 tox – parental Ba/F3 cell viability inhibition, counter-screen for JAK2V617F inhibitor project, murine pro-B, CellTiter-Glo luminescence; CellTiter-Glo ATP luminescence; AID 1486, 2009; inhibition, % at 5.6 µM; 220,000 compounds, 1.1% hits;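 active means inhibition above a per-campaign cutoff, the mean inhibition of all tested compounds plus 3 SD, cut at about 27% in these data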;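 further: 0% = DMSO wells and 100% = JAK Inhibitor I control wells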
Ba/F3 V617F tox – reduced viability of JAK2V617F-dependent Ba/F3 cells, primary screen, JAK2V617F inhibitor project, cell-based, Ba/F3 EpoR-JAK2V617F, luminescence; 220,000 compounds, 1.1% hits; AID 1446, 2008; ATP luminescence; inhibition, % at 5.6 µM;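 active means inhibition above the campaign mean plus 3 SD over all tested compounds, cut at about 24% in these data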;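 further: cytokine-independent growth of Ba/F3 cells driven by EpoR plus mutant JAK2; 0% = DMSO-treated cells and 100% = JAK inhibitor I control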
KLF5 inh – KLF5 expression inhibitors, primary screen, DLD-1 cells, luminescence; DLD-1 KLF5 promoter-luciferase reporter; inhibition, % at 5 µM; 290,000 compounds, 0.23% hits; AID 1700, 2009;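 active means inhibition above a per-plate limit of that plate's mean compound inhibition plus 3 SD, cut at about 60% in these data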;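 further: 0% = DMSO wells and 100% = LY294002 at 200 µM; higher means less KLF5 promoter-driven luciferase light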
* hit, by the source's call; ? = inconclusive; . = no result given. Sampled rows, rich in hits. Any-hit rate of the full collection: about 2.1%.

SMILES	IEC-6 cytotox	APP 5UTR inh	aSyn UTR inh	BaF3 tox	Ba/F3 V617F tox	KLF5 inh
O=C(Nc1cccnc1Cl)c1cc2ccccc2o1	-5	.	-166	.	.	-182
O=C(c1ccccc1)N1CCSc2sccc2C1=O	2	28	97*	-1	2	10
COc1ccc(CNC(=O)C2CCN(S(=O)(=O)c3ccccc3)CC2)cc1	-1	.	10	.	.	-8
COc1ccc(C(NC(=O)c2cccnc2)c2cc(Cl)c3cccnc3c2O)cc1OC (stereo unspecified)	7	74*	76*	5	1	1
Cc1ccccc1NC(=S)N=Nc1c(O)n(C)c2ccc(S(=O)(=O)N3CCOCC3)cc12	4	18	78*	8	2	-10
O=C1NC(=O)/C(=C\c2ccc(OCc3cccc(C(=O)O)c3)c(Cl)c2)N1	-1	-79	70*	5	0	-32
O=C(O)CCSc1ncnc2sc(-c3ccccc3)cc12	1	.	88*	-2	-6	10
Cn1c(=O)c2c(ncn2CC(COCc2ccccc2)OCc2ccccc2)n(C)c1=O (stereo unspecified)	-2	.	1	-2	2	-17
COc1ccc(/C=C2\SC(=S)N(CCCC(=O)NNC(=O)c3ccccc3O)C2=O)cc1	2	65*	75*	3	-3	-28
Cc1c(NC(N)=O)c(=O)n(-c2ccccc2)n1C	4	6	-9	80*	1	5
CC(=O)Nc1nc2ccccc2n1Cc1ccccc1C	11	-2	67*	0	1	0
CCCC[n+]1ccn(-c2nc3ccccc3nc2[N-]S(=O)(=O)c2cccs2)c1	18	.	-11	86*	98*	19
O=C(NCc1ccccc1Cl)C1CCN(C(=O)c2ccco2)CC1	-3	.	-3	.	.	-31
COc1cccc(NC(=O)CSc2nc3ccccc3nc2N2CCCC2)c1	9	.	24	.	.	-8
Nc1ccccc1C#Cc1ccccc1	0	-119	-162	35*	14	-109
COc1cc(/C=C2/SC(=Nc3ccc(O)cc3)NC2=O)ccc1O	13	.	-23	72*	75*	36
COCCn1c(SC(C)C(=O)NCC2CCCO2)nc2sc3c(c2c1=O)CCC3 (stereo unspecified)	.	.	5	.	.	.
CCCC(=O)NC(c1cccs1)c1cc(Cl)c2cccnc2c1O (stereo unspecified)	-1	44	99*	-2	-2	-13
O=C(Cn1c(=O)oc2ccccc21)NCCc1ccccc1Cl	3	-5	-13	1	4	-7
Cc1ccc(-c2cc3c(nn2)-c2ccccc2C3=O)cc1	11	.	86*	2	6	-41
Oc1ccc(-c2n[nH]c(C(F)(F)F)c2-c2ccccc2)c(O)c1	3	-5	-16	78*	56*	3
COc1cc(/C=C(\C#N)C(=O)N2CCOCC2)ccc1OCc1ccccc1	-1	-37	-120	8	-1	-20
O=c1[nH]c(NCCO)nnc1Cc1ccccc1	-1	.	-3	.	.	9
CCOC(=O)c1[nH]c(C)c(C(=O)OC)c1C	-8	.	-9	-1	-2	-52
COc1ccccc1C(C(=O)NC1CCCC1)N(C(=O)c1csnn1)C1CC1 (stereo unspecified)	-6	.	-1	.	.	12
SMILES	IEC-6 cytotox	APP 5UTR inh	aSyn UTR inh	BaF3 tox	Ba/F3 V617F tox	KLF5 inh
O=C1NC(=Nc2cccc([N+](=O)[O-])c2)SC1(CO)CO	-4	.	-4	.	.	-14
O=C1NC(=O)/C(=C\c2ccc(Oc3cnccn3)cc2)S1	0	-33	-191	0	-3	-24
CCCCN(CC)S(=O)(=O)c1ccc(C(=O)Nc2nnc(COC)o2)cc1	-5	-21	8	-2	-2	-3
O=C(NNc1c2ccccc2nc2ccccc12)c1ccc(O)cc1O	5	-12	-79	77*	72*	-24
CCOC(=O)N1CCN(c2ncnc3c2[nH]c2ccc(F)cc23)CC1	9	-19	-7	42*	23	-14
COc1ccc(NC(=O)O/N=C/c2ccc(Br)cc2)cc1	-4	.	-21	.	.	-13
OCCNCc1ccc(OCc2ccc(Cl)cc2Cl)cc1	10	-31	-84	13	6	-55
CC1CCC(C(C)C)C(OC(=O)Cn2c(-c3ccc(Cl)cc3)[n+](C)c3ccccc32)C1 (stereo unspecified)	8	.	?	95*	99*	-17
Cc1ccc2nc(-c3ccc(N)cc3)sc2c1	2	.	90*	3	-4	32
C/C(CC(=O)Nc1ccccn1)=N\NC(=O)c1ccccc1O	9	.	71*	.	.	23
COC(=O)N/N=C/c1cc(Br)ccc1O	2	2	-19	10	3	-21
CCN1/C(=C/c2ccc3cc(C)ccc3[n+]2CC)Sc2ccc3sccc3c21	.	.	131*	.	.	.
CSc1cccc(NC(=O)c2cnn3ccccc23)c1	-2	.	-100	-3	-2	-154
Cc1ccc(C(OCC(C)(C)C[N+](C)(C)C)c2ccccc2)cc1 (stereo unspecified)	-1	10	-1	58*	27*	-51
CCOC(=O)CSc1nc(=O)n2cccc(C)c2n1	1	45*	-11	7	5	-37
COC(=O)c1ccc(S(=O)(=O)NC(C)(C)C)n1C	8	.	-4	4	5	14
COc1ccc(S(=O)(=O)N(Cc2ccco2)Cc2cc3ccccc3[nH]c2=O)cc1	-2	.	19	.	.	14
Cc1c(C(=O)N/N=C/c2ccccc2)[nH]c2ccc(Cl)cc12	7	52*	-61	4	4	-33
O=C(CN1C(=O)c2ccccc2S1(=O)=O)NCc1ccccc1Cl	1	-8	-4	0	-3	-43
CCCOc1ccc(/C=N/Nc2cccc([N+](=O)[O-])c2)c(O)c1	-6	-15	-164	1	1	-39
COc1cc(C2C3=C(Nc4ncnn42)c2ccccc2CC3)cc(OC)c1OC (stereo unspecified)	96*	95*	83*	90*	93*	78*
Cc1ccc(NC(=S)NCCN(C2CCCCC2)C2CCCC2)cc1	8	-8	-3	11	11	-13
